Rab9 prom act – activators of Rab9 promoter. Huh7 Rab9 promoter-luciferase reporter, luminescence, 24 h. Potency, µM (doses to about 9.22 µM), usual class: activators. 320,000 tested, 2.8% active; note: nearly all actives have a fitted effect of over 60% in size
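Luminescence from Amplite-detected luciferase (10 minutes, ambient) reports Rab9 promoter activation. Before that, stable Rab9-luciferase Huh7 cells (1500/well, reduced-serum OP-MEM I plus 10% FBS) were exposed to compound for 24 hours at 37C.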
FLuc counter – counter-screen for miR-21 project: firefly luciferase inhibitors or activators; purified FLuc, Km substrates, luminescence inhibition; Potency, µM (series often up to 57.5 µM), usual class: inhibitors; 360,000 tested, 6.9% active; AID 588342; note: nearly all actives have a fitted effect of over 55% in size
Target sequence (P08659 whole entry, looked up): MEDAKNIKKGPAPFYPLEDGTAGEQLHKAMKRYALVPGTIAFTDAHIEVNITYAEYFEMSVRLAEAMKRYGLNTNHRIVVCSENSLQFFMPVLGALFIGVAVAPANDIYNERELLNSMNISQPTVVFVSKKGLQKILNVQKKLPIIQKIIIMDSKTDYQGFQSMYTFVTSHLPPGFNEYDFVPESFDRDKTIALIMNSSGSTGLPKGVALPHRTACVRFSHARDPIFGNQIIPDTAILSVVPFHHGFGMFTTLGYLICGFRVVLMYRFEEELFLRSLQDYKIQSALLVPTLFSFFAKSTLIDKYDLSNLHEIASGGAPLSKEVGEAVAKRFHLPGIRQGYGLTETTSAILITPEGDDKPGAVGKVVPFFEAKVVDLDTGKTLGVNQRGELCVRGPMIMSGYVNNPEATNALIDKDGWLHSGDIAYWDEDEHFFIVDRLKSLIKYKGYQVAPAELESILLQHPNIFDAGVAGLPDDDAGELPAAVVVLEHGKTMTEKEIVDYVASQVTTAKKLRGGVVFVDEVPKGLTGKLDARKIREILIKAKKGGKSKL
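Purified P. pyralis luciferase, 10 nM final, with Km-level 10 uM D-luciferin and 10 uM ATP in 50 mM Tris acetate pH 7.5, 10 mM Mg acetate, 0.01% Tween-20, 0.05% BSA; 6-point qHTS titration about 60 µM downward; luminescence read.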
ELG1 genotoxic – inducers of genotoxicity in HEK293T ELG1-luciferase cells; HEK293T ELG1-luciferase reporter, luminescence, 16 h; Potency, µM (series often up to 46 µM), usual class: activators; 330,000 tested, 1.3% active; note: nearly all actives have a fitted effect of over 60% in size
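After overnight (16 hr) compound treatment at 37 °C, ELG1-luciferase HEK293T cells were lysed with ONE-Glo; luminescence quantified 30 min later at room temperature.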
SMN2 splice enh – SMN2 splice variant enhancement | HEK293 SMN2-luciferase splicing reporter, luminescence, 30-36 h | Potency, µM (titrated, usually from 46.1 µM), hits mostly activators | 210,000 tested, 2.8% active | AID 1458; note: nearly all actives have a fitted effect of over 55% in size
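HEK293 cells carry an SMN2 […]–luciferase reporter in which exon 7 inclusion puts luciferase in frame. Cells were plated 10-12 h before compound addition, then incubated 30-36 h at 37C. ONE-Glo luminescence was read; sodium butyrate at 4.5 mM final served as control.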
ELG1 repair inh – ELG1-dependent DNA repair inhibition; HEK293T ELG1-luciferase reporter, luminescence, 16 h; DNA damage induced by 5-fluorouridine; 330,000 tested, 2.3% active; Potency, µM (titrated, usually from 46.1 µM), hits mostly inhibitors; note: nearly all actives have a fitted effect of over 55% in size
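Luminescence from the luciferase reporter, measured 30 min after ONE-Glo reagent at room temperature, was the read-out. Beforehand, 2,000 cells per well were exposed for 16 hr at 37 °C to 5-fluorouridine together with compound or vehicle.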
NPC1 prom act – NPC1 promoter activation | Potency, µM (series often up to 9.22 µM), hits mostly activators | Huh7 NPC1 promoter luciferase reporter, 24 h | 320,000 tested, 2.4% active; note: nearly all actives have a fitted effect of over 60% in size
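Compounds in DMSO were transferred onto Huh7 NPC1-luciferase reporter cells pre-incubated 2 h; after 24 h at 37 °C, Amplite reagent was dispensed and luminescence recorded 10 min later.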
A number is an active result; - = inactive; ? = inconclusive; . = no result given; [ ] = dose if it differs, or a comment. Compounds with a hit are over-represented: about 9.2% of the library has one in this group of screens. Calls come from the whole dose curve; as a rule, active = well fitted curve in the direction sought with a large enough effect; inconclusive = small, poorly fitted or top-dose-only effect, or another doubt; inactive = no such curve, though single readings can be large; an effect the other way counts as inactive or inconclusive.

SMILES	Rab9 prom act	FLuc counter	ELG1 genotoxic	SMN2 splice enh	ELG1 repair inh	NPC1 prom act
Cc1nc(NC(=O)c2cccs2)ccc1Br	3.5µM	6µM	?	11µM	?	3.5µM
COc1ccc(-c2nnc3sc(-c4ccco4)nn23)cc1OC	-	-	?	-	-	-
CC(=O)NC1=C(NC2CCS(=O)(=O)C2)C(=O)c2ccccc2C1=O (stereo not drawn)	-	-	-	.	?	-
Cc1ccc(OCC(=O)N2CCCCC2)c(Br)c1	?	?	-	20µM	?	?
CNC(=O)C1CCC(Cn2c(=O)c3sccc3n(CC(=O)Nc3ccccc3)c2=O)CC1 (stereo not drawn)	.	-	.	.	.	.
O=C(CSc1nnc2ccccn12)NNC(=O)c1ccc(Cl)cc1	-	-	-	-	-	-
Cn1c2ccccc2c2ncn(CCCN3CCOCC3)c(=O)c21	-	-	-	?	-	-
CN1N=C2c3ccccc3CCCC2C1c1ccc(F)cc1 (stereo not drawn)	-	12µM	?	.	?	-
Cc1cc2[nH]c(=O)c(=O)[nH]c2cc1S(=O)(=O)Nc1ccccc1F	-	-	-	.	-	-
Cc1cc(NC(=O)c2ccc(NC(=O)C(C)Oc3ccccc3)cc2)no1 (stereo not drawn)	-	-	-	-	-	-
c1ccc(-c2noc(-c3ccc4ccccc4c3)n2)nc1	-	0.067µM	?	0.5µM	?	-
CSc1ncc(CN2CCC(C(=O)Nc3cccc(-c4cscn4)c3)CC2)cn1	-	-	-	.	23µM	-
O=C(CCCCCn1c(=S)[nH]c2cc3c(cc2c1=O)OCO3)N1CCN(Cc2ccccc2)CC1	-	-	-	-	-	-
COc1ccc(NC(=O)c2cc(=O)c3ccc(C)c(C)c3o2)cc1Cl	.	-	.	-	.	.
CC(C)(C)c1cc2nc(N)nc(N)n2n1	-	-	-	.	-	-
CCCCc1nnc(SCC(=O)NC2CCCCC2)n1C	-	-	-	.	-	-
COc1ccc(C(C)(C)C)cc1NC(=O)c1ccccc1-n1cnnn1	.	.	-	.	-	.
COc1ccc(N2CCN(C(=O)CCC(=O)N3Cc4ccccc4Oc4ncccc43)CC2)cc1	-	-	-	.	-	-
CCN(C(=O)COC(=O)c1cc(-c2ccc(C)o2)nc2ccccc12)C1CCS(=O)(=O)C1 (stereo not drawn)	-	19µM	-	-	-	-
CCOc1ccc(C(=O)NCC(=O)OCC(=O)Nc2nnc(-c3ccccc3)o2)cc1	-	13µM	-	.	-	-
Cc1ccc(CNc2ccc3c(c2)OCO3)cc1	.	24µM	.	-	.	.
COc1ccc(NC(=O)N(C(C)C)C2CCN(C(C)=O)CC2)c(OC)c1	.	-	.	.	.	.
O=C(/C=C/c1cccc(Oc2ccccc2)c1)N1CCOCC1	1.58µM	15.1µM	?	.	?	?
O=C(CN1C(=O)COc2ccc(Cl)cc21)NCC1CCCO1 (stereo not drawn)	?	-	-	.	-	-
CCN1CCc2nc3sc(C(=O)c4ccccc4)c(N)c3cc2C1	.	9.5µM	.	-	.	.
SMILES	Rab9 prom act	FLuc counter	ELG1 genotoxic	SMN2 splice enh	ELG1 repair inh	NPC1 prom act
CNC(=S)N(CCc1c(C)[nH]c2ccccc12)Cc1cccnc1	-	-	-	.	-	-
N#CC1=C(N)Oc2c(ccc3cccnc23)C1c1ccccc1 (stereo not drawn)	-	-	-	.	13µM	-
Cc1ccc(S(=O)(=O)c2nnn3c2nc(N2CCC(C)CC2)c2cc(Cl)ccc23)cc1C	.	-	.	-	.	.
O=C(/C=C/c1ccc(OCCCF)cc1)N1CCOCC1	?	23.9µM	?	.	?	?
CCOc1ncccc1C(=O)Nc1cc(C(F)(F)F)ccc1N1CCOCC1	-	-	-	.	-	-
COCCNC(=O)c1ccccc1NC(=O)Nc1ccccc1	-	26.9µM	-	-	-	-
CCc1ccc(NC(=S)Nc2cccc(OC)c2)cc1	-	21µM	-	-	?	-
Cc1cc2ncn(/N=C/c3ccc(-c4ccccc4)o3)c2cc1C	-	24µM	-	-	-	-
CCc1nc2oc3ccccc3c(=O)c2cc1C(=O)OC	3.5µM	13µM	?	.	?	3.2µM
COc1ccc(NCc2nnc(SCC(=O)Nc3cc(C(F)(F)F)ccc3Cl)o2)cc1	-	17µM	-	-	-	-
CCOc1ccc(NC(=O)Cn2nnc(-c3ccc(C(N)=O)cc3)n2)cc1S(=O)(=O)N1CCCC1	-	6.75µM	-	.	?	-
Nn1cc(Br)c(=O)[nH]c1=O	.	.	.	-	.	.
COc1cc(/C=N/Nc2nc(Nc3ccccc3)nc(N3CCCCC3)n2)ccc1OCC(=O)O	-	0.95µM	-	-	-	-
CC1(C)CCC[C@@]2(C)C1CC[C@@](C)(O)[C@@H]2CC[C@@](C)(O)C1CO1 (stereo partly drawn)	.	.	.	-	.	.

Source: PubChem (National Center for Advancing Translational Sciences (NCATS))
